Screens: PubChem BioAssay, National Center for Advancing Translational Sciences (NCATS)
uPA surface inh – cell surface uPA generation inhibition. cell surface uPA generation assay, qHTS. Potency, µM (top dose mostly 38.3 µM), for inactives: at the top dose activity change, negative = inhibition, actives largely listed as inhibitors. 330,000 compounds, 0.31% hits. AID 540303; active = well fitted inhibition curve with a large enough effect; inconclusive = small, poorly fitted or top-dose-only effect; inactive = no such curve, though single readings can be large or run the other way; tested in mouse RAW 264.7 cells; note: % is set by controls: 0 for no effect and ±100 for the full control effect; nearly all actives have a fitted effect of over 55% in size
Rab9 prom act – activators of Rab9 promoter; Potency, µM (highest dose often 9.22 µM), for inactives: at the top dose activation, negative = inhibition, hits mostly activators; 320,000 compounds, 2.8% hits; Huh7 Rab9 promoter-luciferase reporter, luminescence, 24 h; note: % of control where 0% means no effect; nearly all actives have a fitted effect of over 60% in size
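Luciferase signal after 10 min detection reagent at ambient indicates Rab9 promoter upregulation; stably transfected Huh7 cells were treated 24 h with compound in DMSO at 37 °C, 5% CO2.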
SMN2 splice enh – enhancers of SMN2 splice variant expression | HEK293 SMN2-luciferase splicing reporter, luminescence, 30-36 h | Potency, µM (highest dose often 46.1 µM), for inactives: top-dose activity change, positive = activation, actives largely listed as activators | 210,000 compounds, 2.8% hits; note: % of control where 0% means no effect; nearly all actives have a fitted effect of over 55% in size
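qHTS luciferase splicing reporter: luminescence rises when SMN2 exon 7 is included in transfected HEK293 cells. Compound exposure lasted 30-36 h at 37C, with 4.5 mM final sodium butyrate as control, followed by a ONE-Glo read.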
ELG1 genotoxic – inducers of genotoxicity in HEK293T ELG1-luciferase cells; HEK293T ELG1-luciferase reporter, luminescence, 16 h; Potency, µM (titrated, usually from 46 µM), for inactives: at the top dose activity change, positive = activation, most hits filed as activators; 330,000 compounds, 1.3% hits; AID 504466; note: % of control where 0% means no effect; nearly all actives have a fitted effect of over 60% in size
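DMSO vehicle served as control against compound-treated ELG1-luciferase HEK293T cells; exposure lasted 16 hr at 37 °C and 5% CO2, followed by ONE-Glo luminescence detection after 30 min.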
NPC1 prom act – activators of NPC1 promoter; 320,000 compounds, 2.4% hits; Potency, µM (doses to about 9.22 µM), for the others: top-dose activation, hits mostly activators; Huh7 NPC1 promoter luciferase reporter, 24 h; AID 485313; note: % of control where 0% means no effect; nearly all actives have a fitted effect of over 60% in size
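Cells: Huh7 expressing luciferase under the NPC1 promoter, 1500/well. Seeded 2 h, compound added, incubated 24 h at 37 °C. Luciferase reagent, 10 min ambient, then luminescence.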
FLuc modulator – firefly luciferase modulation, counter-screen for miR-21 project; purified FLuc, Km substrates, luminescence inhibition; Potency, µM (highest dose often 57.5 µM), for inactives: top-dose activity change, negative = inhibition, hits mostly inhibitors; 360,000 compounds, 6.9% hits;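 note: plate controls were vehicle for no effect and reference inhibitor for full effect; nearly all actives have a fitted effect of over 55% in size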
Target sequence (P08659 whole entry, looked up): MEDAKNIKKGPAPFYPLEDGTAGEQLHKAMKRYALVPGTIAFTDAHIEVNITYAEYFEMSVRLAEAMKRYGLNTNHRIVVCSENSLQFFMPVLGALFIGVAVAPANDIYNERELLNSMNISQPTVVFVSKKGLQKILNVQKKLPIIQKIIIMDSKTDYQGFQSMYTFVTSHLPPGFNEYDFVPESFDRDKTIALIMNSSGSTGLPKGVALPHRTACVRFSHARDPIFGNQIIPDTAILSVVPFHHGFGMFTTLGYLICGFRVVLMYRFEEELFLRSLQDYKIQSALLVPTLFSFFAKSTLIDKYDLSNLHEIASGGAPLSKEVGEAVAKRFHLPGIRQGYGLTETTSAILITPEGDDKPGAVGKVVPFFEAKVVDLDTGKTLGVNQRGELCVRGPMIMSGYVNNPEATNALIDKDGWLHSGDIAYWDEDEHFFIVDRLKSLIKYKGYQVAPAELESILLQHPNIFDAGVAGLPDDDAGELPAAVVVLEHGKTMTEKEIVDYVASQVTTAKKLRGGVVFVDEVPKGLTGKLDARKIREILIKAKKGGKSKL
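Biochemical qHTS of compounds, final roughly 60 µM downward over six points, against 10 nM purified firefly luciferase using Km concentrations of substrates (10 uM D-luciferin, 10 uM ATP) in Tris acetate pH 7.5 buffer; luminescence output.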
Starred values were filed as active, the others as inactive; ? = inconclusive; / = no result given; [ ] = dose if it differs, or a comment. In the library only some 7.3% were active in any assay of this set; here they are far more common. Unless noted, calls come from the whole dose curve; as a rule, active = well fitted curve in the direction sought with a large enough effect; inconclusive = small, poorly fitted or top-dose-only effect, or another doubt; inactive = no such curve, though single readings can be large; an effect the other way counts as inactive or inconclusive. Potency is the fitted concentration of half-maximal effect.

SMILES	uPA surface inh	Rab9 prom act	SMN2 splice enh	ELG1 genotoxic	NPC1 prom act	FLuc modulator
C[n+]1cc[nH]c1SCC(=O)c1ccc(Cl)cc1	-3%	?	?	?	25%	/
COC(=O)c1cc(O)cc(OC)c1Oc1cc(C)cc(O)c1C(=O)O	0.89µM*	-23%	/	-16%	-34%	-6%
CCOc1ccc(NC(=O)Cc2csc(COc3cccc(C)c3)n2)cc1	/	/	/	/	/	-8%
CCOC(=O)c1cnc(SCc2cccc(C)c2)nc1N	1%	30%	?	16µM*	29%	?
CCc1nnc(NS(=O)(=O)c2ccc(NC(=O)/C=C/c3ccc(F)cc3)cc2)s1	7%	-1%	1%	4%	-6%	?
Nc1nc(Nc2ccc(Cl)cc2Cl)nc(C(F)(F)F)n1	-7%	?	?	18µM*	?	?
CN1CCN(c2ccccc2NC(=O)c2ccc(-c3ccccc3)cc2)CC1	-6%	-10%	7%	-14%	0%	-9%
O=C(C1CCC(Cn2c(=O)c3sccc3n(Cc3ccccc3F)c2=O)CC1)N1CCOCC1 (stereo not drawn)	/	/	/	/	/	-7%
COc1cc(C(=O)Nc2cccc(-c3nc4cc(C)cc(C)c4o3)c2)cc(OC)c1OC	8%	-3%	-16%	-6%	-3%	5.4µM*
Cc1ccc(C(=O)O)c(C(=O)Nc2nc3ccccc3s2)c1	0%	20%	/	6%	19%	15µM*
C[C@H]1Cc2c(COc3ccccc3)nc3c(c2CO1)CN(C(=O)C1CCCCC1)CC3	/	/	-19%[9.22 µM]	/	/	/
CCS(=O)(=O)N1CC(=O)N(c2cccc(C)c2C)C(C)(C(=O)NC2CCCCC2)C1 (stereo not drawn)	/	/	/	/	/	0%
Cc1nc2ccc(NC(=O)c3cccnc3)cc2s1	6%	16%	10%	8%	-3%	-7%
COc1ccc(C(=O)Nc2cccc(OC)c2)cc1	/	1.3µM*	2.8µM*	2.3µM*	2µM*	6.7µM*
CNC(=S)Nc1ccc(-c2nc3ccc(C)cc3s2)cc1	-2%	0.4µM*	11µM*	?	0.79µM*	1.3µM*
COc1ccccc1NC(=O)c1cc(OC)c(OC)cc1[N+](=O)[O-]	0%	11%	-22%	-2%	0%	-5%
COc1ccc(/C(C)=N/NC(=O)C2CC2)cc1	11%	14%	4%	?	6%	-19%
CCCCNC(=O)c1ccc2c(c1)ncn2C1CCCC1	/	4%	4%	?	0%	17µM*
Cc1nn(-c2ccccc2)c2c1cc1c(=O)[nH]c(=O)nc-1n2-c1cccc(C(F)(F)F)c1	/	/	-2%	/	/	-6%
O=C1c2ccccc2NC(c2ccc(Br)o2)N1O (stereo not drawn)	?	17%	/	11%	20%	-30%
Cc1cc(C(=O)COC(=O)C2COc3ccccc3O2)c(C)n1CC1CCCO1 (stereo not drawn)	3%	-8%	-4%	-1%	1%	4.8µM*
S=C(S)NCCCn1ccnc1	/	/	-5%[9.22 µM]	/	/	/
CCOc1ccc(C(=O)C(C)OC(=O)C2CCN(c3ccc(C(F)(F)F)cn3)CC2)cc1 (stereo not drawn)	-3%	-1%	/	18µM*	-1%	-1%
ICCc1ccccc1	/	/	-8%	/	/	/
CCCCn1c(SCc2ccccc2C)nc2ccsc2c1=O	/	/	/	/	/	-2%
SMILES	uPA surface inh	Rab9 prom act	SMN2 splice enh	ELG1 genotoxic	NPC1 prom act	FLuc modulator
COc1cc(Nc2ccccn2)cc(C(=O)Nc2cccc(C(F)(F)F)c2)c1	-5%	-10%	/	-13%	2%	?
O=C1/C(=C/N(C(=O)c2ccco2)c2ccc(Br)cc2)Sc2ccccc21	-1%	?	/	12µM*	?	0.34µM*
CCn1cc(C(=O)NCCc2ccc(Cl)cc2)c(=O)c2cc(S(=O)(=O)N3CCC(C)CC3)ccc21	/	/	4%	/	/	3%
CC(C)c1ccc2c(c1)[C@H]1OCC[C@H]1[C@@H](c1cccs1)N2	-13%	-13%	-41%	1%	-14%	9.5µM*
Cc1cccc(OCC(=O)O/N=C(\N)Cc2cccs2)c1	9%	0%	-20%	-1%	7%	-20%
COc1ccc(-c2cc(C(=O)Nc3ccccc3)on2)cc1	18%	3%	?	?	0%	0.54µM*
Cc1ccc(-n2c(SCCC(C)C)nc3sc4c(c3c2=O)CC(C)(C)OC4)cc1	/	/	-1%	/	/	-5%
CC(=O)c1c(C)n(-c2cccc(C)c2)c2ccc(OC(=O)COc3ccccc3)cc12	/	/	-36%	/	/	1%
CCc1ccc(-c2csc(NC(=O)C3=COCCO3)n2)cc1	8%	0.79µM*	/	?	0.89µM*	8.5µM*
Cc1c(Cl)cccc1NC(=O)c1cc(-c2ccccc2O)n[nH]1	-3%	?	0%	?	?	21µM*
COc1ccc(N/C=C/C(=O)C(C)(C)C)cc1	-1%	-3%	/	10%	0%	12µM*
COc1cccc(-n2ccnc2SCC(=O)Nc2cccc3ccccc23)c1	/	/	/	/	/	-12%
CCn1nnc(NC(=O)c2cccc(-c3cc4ccccc4oc3=O)c2)n1	/	2.5µM*	13µM*	?	?	15µM*
Cc1nn(C)cc1CN(C)C(=O)c1cc(-c2ccccc2)nc2ccc(Br)cc12	-9%	15%	-11%	-12%	2%	21µM*
C=CCn1c(SCC(=O)NCCOC)nnc1-c1cc2c(s1)CCC(CC)C2 (stereo not drawn)	1%	-7%	11%	-1%	-4%	9.5µM*
Cc1nn2cc(-c3ccc(OC(C)C)cc3)nc2s1	/	/	6%	/	/	1.3µM*
Cc1ccc(-n2ncc3c(Nc4cccc(C(F)(F)F)c4)ncnc32)cc1C	/	/	/	/	/	15µM*
COc1ccc(/C=N/NC(=O)c2sccc2OCc2ccc(F)cc2)cc1OC	2%	-1%	-11%	0%	-8%	13µM*
CCc1ccc(C2=NN(CCC(=O)NCCc3ccccc3)C(=O)CC2)cc1	/	/	/	/	/	-2%
CCN1CCN(Cc2ccc(NC(=O)c3cc(NC(=O)c4cc(-c5ccc(OC)cc5)n[nH]4)cc(OC)c3)cc2C(F)(F)F)CC1	?	-2%	/	8%	-2%	13µM*
Cc1ccc(N/C=C/C(=O)c2ccccc2)cc1Br	-26%	3.2µM*	/	?	4µM*	0.6µM*
COc1ccc(-n2ncc3c(NCC4CCCO4)ncnc32)cc1 (stereo not drawn)	-4%	0.89µM*	11µM*	12%	0.56µM*	11µM*
Cc1cc(C)c(Cn2c(C(O)c3ccccc3)nc3ccccc32)c(C)c1 (stereo not drawn)	/	/	23%	/	/	4%
